Sampled rows, rich in hits. Any-hit rate of the full collection: about 17%.
TGFb inhibitor: blocks TGF-b signaling | HepG2 CAGA-GFP TGF-b/SMAD3 reporter, GFP fluorescence, 18 h; TGF-beta stimulated, 500 pg/mL final | Potency, µM (top dose mostly 46.1 µM), for the others: at the highest dose activity, negative = inhibition, hits mostly inhibitors | actives 1.2% (n = 410,000) | AID 588855; also: % is scaled to controls: 0 for no effect and ±100 for the full control effect; nearly all actives have a fitted effect of over 65% in size
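Cell-based qHTS in HEPG2 carrying a CAGA-GFP Smad reporter; compounds added before 500 pg/mL final TGF-beta, 18 h incubation at 37 degrees C, GFP fluorescence quantified per cell by imaging cytometry.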
HT1080 IDH1KD tx: toxicity to HT-1080 IDH1 knockdown cells (counter line). actives 2% (n = 360,000). Potency, µM (series often up to 46.1 µM), without a hit: top-dose activity, negative = toxicity, actives largely listed as cytotoxic. AID 686971. HT-1080 IDH1 knockdown viability, ATP luminescence, 48 h;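 also: 0% = DMSO wells and -100% = cell-free medium wells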
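After a 2 h attachment period, IDH1KD HT-1080 cells took pin-transferred compound for 48 h at 37 °C; ATP-based luminescence after 10 min room-temperature reagent incubation reported viability.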
HepG2 viability: HepG2 cytotoxicity, counter-screen for TGF-b inhibitors | HepG2 CAGA-GFP viability, ATP luminescence, 18 h | actives 0.76% (n = 410,000) | Potency, µM (top dose mostly 46.1 µM), for the others: top-dose activity change, negative = cytotoxicity, actives largely listed as cytotoxic
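HepG2 CAGA-GFP cells (1000/well, DMEM with 1% FBS) received compound, then TGF-beta at 500 pg/mL final, and were incubated 18 hours at 37 degrees C. Viability was read by CellTiter-Glo luminescence. Media-only wells were set as complete cell-killing and DMSO as no toxicity.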
TDP1 cell CPT: DT40-hTDP1 cell growth loss with CPT; actives 12% (n = 420,000); Potency, µM (highest dose often 46.2 µM), for the others: at the highest dose activity change, negative = growth inhibition, hits mostly inhibitors; chicken DT40 Tdp1-/-;hTDP1 cells + 20 nM CPT, ATP luminescence, 48 h; also: % is scaled to controls: 0 for no effect and ±100 for the full control effect; nearly all actives have a fitted effect of over 55% in size
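Chicken DT40 Tdp1-/- cells complemented with human TDP1, 400 cells/well, exposed to compounds plus 20 nM camptothecin for at least 48 h at 37 C; viability read as ATP content by CellTiter-Glo luminescence.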
HT1080NT lethal: kills 2HG-producing HT-1080-NT fibrosarcoma cells | HT-1080-NT fibrosarcoma viability, CellTiter-Glo ATP luminescence, 48 h | Potency, µM (highest dose often 46.1 µM), without a hit: at the top dose activity, negative = less viability, hits mostly cytotoxic | actives 1.6% (n = 360,000) | AID 686970;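 also: NT is the 2HG producing partner of a matched IDH1 knockdown line; 0% = DMSO-treated cells and -100% = media-only wells without cells; nearly all actives have a fitted effect of over 55% in size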
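A 48-hour cytotoxicity screen used HT-1080-NT cells plated 2 hours before compound delivery. ATP-based CellTiter-Glo luminescence measured viability, normalized to DMSO and no-cell controls.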
TDP1 cell noCPT: qHTS for Inhibitors of human tyrosyl-DNA phosphodiesterase 1 (TDP1): qHTS in cells in absence of CPT. DT40 Tdp1-/- hTDP1 cells, no CPT, ATP luminescence, 48 h. Potency, µM (doses to about 46.2 µM), for the others: at the highest dose activity change, negative = growth inhibition, hits mostly inhibitors. actives 15% (n = 420,000). AID 686978, 2013; also: % is scaled to controls: 0 for no effect and ±100 for the full control effect; nearly all actives have a fitted effect of over 55% in size
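A cellular qHTS used chicken DT40 cells lacking endogenous Tdp1 but carrying stably transfected human TDP1. Compounds were applied without camptothecin, and cell growth kinetics were judged by ATP-dependent luminescence after ≥48 hr.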
* hit, by the source's call; ? = inconclusive; nt = not tested or not shown; [ ] = remark or other dose. Calls follow the shape of the dose curve; as a rule, active = well fitted curve in the direction sought with a large enough effect; inconclusive = small, poorly fitted or top-dose-only effect, or another doubt; inactive = no such curve, though single readings can be large; an effect the other way counts as inactive or inconclusive. Potency is read from the fitted curve at half-maximal effect.

SMILES	TGFb inhibitor	HT1080 IDH1KD tx	HepG2 viability	TDP1 cell CPT	HT1080NT lethal	TDP1 cell noCPT
CN1C(C(=O)NCCc2cccs2)CC2Cn3c(nc4cc(Cl)c(Cl)cc43)C21 (stereo not drawn)	-1%	3%	-10%	?	7%	?
CC(=O)c1ccc(C(C)(C)c2ccc(C(C)=O)s2)s1	-13%	-12%	-10%	?	-11%	23µM*
O=C(Nc1ccccc1F)c1ccc([N+](=O)[O-])s1	?	?	-68%	21µM*	?	21µM*
CCCCN1CCc2c([nH]c3ccccc23)C1=O	?	12%	0%	-1%	4%	-4%
Cc1ccc(C(=O)NCN2CCN(c3ccccc3)CC2)cc1	10%	7%	7%	-15%	3%	1%
CCCn1cnc2c(SCc3ccccc3Cl)nc(N)nc21	-27%	?	3%	?	-14%	?
COc1ccccc1NC(=O)CN1CCCCCC1	-24%	-10%	2%	9%	-2%	-23%
COc1ccc(S(=O)(=O)Nc2ncccn2)cc1	-14%	14%	12%	-3%	11%	-11%
CCOc1ccc(C(=O)CN2CCN(S(=O)(=O)c3ccc(Br)cc3)CC2)cc1	?	-1%	-4%	?	-1%	-24%
O=C(CSc1nnc(SCc2ccccc2Cl)s1)N/N=C/c1c[nH]c2ccccc12	?	-28%	-40%	26µM*	-24%	?
CC(C)NC(=O)C1(C)Cc2c(-c3ccc(N(C)C)cc3)ccnc2O1 (stereo not drawn)	-21%	-2%	-10%	4.1µM*	-4%	4.1µM*
COc1cc(OC)cc(C(=O)Nc2nc(-c3ccccc3)c(-c3ccccc3)o2)c1	?	?	-11%	7.3µM*	?	10µM*
COc1ccc(NC(=O)c2cc3c(=O)n(Cc4cccnc4)ccc3nc2C)cc1Cl	-3%	nt	11%	-18%	nt	-26%
COc1cccc2[nH]c3c(N4CCc5ccccc5C4)ncnc3c12	19%	-13%	0%	?	-12%	21µM*
CCCCNC(=O)c1ccccc1C(=O)NCCCC	-9%	-12%	-9%	29µM*	?	29µM*
Cc1cc(C)cc(NC(=O)CN2CCC(C(=O)c3ccccc3)CC2)c1	-16%	-1%	-17%	-14%	2%	-29%
COc1cc(-c2noc(-c3ccc(N(C)C)c([N+](=O)[O-])c3)n2)cc(OC)c1OC	0%	nt	0%	21µM*	nt	26µM*
COc1ccc(-c2csc(NCc3ccco3)n2)cc1	23%	-11%	13%	?	-17%	-18%
N=c1oc2ccc(Br)cc2cc1C(=O)NCc1ccc(F)cc1	9%	0%	11%	?	0%	8.2µM*
CNC(=O)Cn1cc(S(=O)(=O)Cc2ccccc2F)c2ccccc21	0%	nt	-5%	-5%	nt	?
CN(C)CCCNc1ncnc2sc(-c3ccccc3)cc12	?	-22%	-54%	?	-2%	16µM*
O=c1c2c([nH]n1-c1ccccc1)C[C@@H](C1CCCCC1)O[C@H]2c1ccc(F)cc1	nt	?	nt	2%	?	-22%
COc1cc(/C=N/NC(=O)CCn2c3ccccc3c3ccccc32)ccc1O	?	?	-22%	?	?	23µM*
COCCC(=O)N1CCC(Oc2ccc(C(=O)NCCSC)cc2)CC1	3%	19%	3%	-10%	13%	5%
COc1ccc(OC)c2c1nc1n2CCS1	7%	14%	-5%	-12%	14%	3%
SMILES	TGFb inhibitor	HT1080 IDH1KD tx	HepG2 viability	TDP1 cell CPT	HT1080NT lethal	TDP1 cell noCPT
CCCCCCCCCCCCCCCCCC(=O)[O][Al]	nt	nt	nt	0%	nt	-7%
CCOc1ccc(CCNC(=O)c2cc(-c3ccccc3)c(N3CCOCC3)s2)cc1OCC	?	0%	0%	?	0%	3.3µM*
CCOC(=O)c1cnc(-n2nc(C)cc2C)nc1NC1CCCC1	?	?	11µM*	1.3µM*	?	1.3µM*
CCOc1ccc(NC(=O)CSc2nccn2-c2cccc(C)c2C)cc1	-23%	nt	-22%	18µM*	nt	18µM*
Cc1ccc(N=C2NC(=O)/C(=C/c3cccn3C)S2)cc1C	3%	-20%	-2%	21µM*	-1%	9.2µM*
COc1cccc(C(NC(C)=O)c2nc(-c3ccc(OC)nc3)cs2)c1 (stereo not drawn)	26%	0%	-10%	?	-22%	?
CN(C)CCNc1ccc2ncn3c4ccc(O)cc4c(=O)c1c23	?	21µM*	1%	0.052µM*	?	0.023µM*
CC1CCC(NCc2ccco2)CC1 (stereo not drawn)	-2%	-1%	10%	-2%	0%	-20%
Brc1ccccc1OCCOCCOc1cccc2cccnc12	-21%	?	-28%	?	-25%	?
COc1cccc(/C=C2/SC(=S)N(CC(=O)Nc3nccs3)C2=O)c1	44%	nt	9%	11%	nt	-3%
CCc1ccccc1-n1nnc(-c2nc(-c3ccccc3F)no2)c1C	-4%	nt	0%	-27%	nt	?
CCOC(=O)c1[nH]c(C)c(C(=O)Nc2ccc(C)c(Cl)c2)c1C	5%	13µM*	-32%	16µM*	0%[9.24 µM]	?
CC(=O)c1ccc(NC(=O)c2ccc(-c3nc(COc4ccc(C)cc4)c(C)o3)cc2)cc1	3%	nt	-13%	-5%	nt	-8%
CCOc1ccc(CCNC(=O)c2cc(-c3ccccc3)c(N3CCOCC3)s2)cc1	-12%	3%	5%	?	-14%	29µM*
COc1ccc(Nc2ncnc3sc4c(c23)CCCC4)cc1	-8%	nt	-30%	3.3µM*	nt	0.029µM*
O=C(NC(=S)NC1CC1)c1cccnc1	-22%	4%	18%	-1%	3%	-1%

Screening results (PubChem BioAssay)
